Results: PubChem BioAssay (NCI)
About 83,000 compounds went through this panel and 20% of them were active in at least one assay; those are over-represented in the sample as a whole.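 Growth was measured after 48 h exposure to one concentration of compound in 96-well plates. Values under 10 count as active.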 Activity calls are given as the source filed them.

test system: HL-60(TB) leukemia; test: NCI-60 one-dose screen, 48 h (100 = growth as untreated, 0 = no growth, -100 = all killed); settings: 10 µM unless noted

SMILES | growth
CC(=O)Oc1ccc(/C=N/NC(N)=S)nc1 | 64.3% (inactive)
COc1ccc(C(=O)N/N=C/c2ccc(O)cc2O)cc1Nc1ccnc(C(F)(F)F)c1 | 14.4% (inactive)
O=C(CCCCCNC(=O)c1cc(=O)c(O)co1)Nc1ccccc1 | 106% (inactive)
Nc1ccc2c(c1)Cc1cc(Cl)c(Cl)cc1-2 | 53.4% (inactive)
Cc1cc2c3ccc(C)[n+](C)c3ccc2n1C | -5.59% (active)
COc1ccc(/C=C(\C#N)C(=O)Nc2cccc(Nc3nc(SC)nc(-c4cccc([N+](=O)[O-])c4)c3C#N)c2)cc1OC | 95% (inactive)
O=C1c2cc3c(cc2-c2c1c1ccc(Cl)cc1c(=O)n2C[C@H](O)[C@@H](O)[C@H](O)CO)OCO3 | -5.75% (active)
O=C(CNC(=O)OCc1ccccc1)NCC(=O)Oc1ccc([N+](=O)[O-])cc1 | 141% (inactive)
CCOC(=O)c1coc(C(=O)OCC)c1C(=O)OCC | 105% (inactive)
O=C(OC1CCCC1)c1ccccc1Cl | 99.2% (inactive)
CCCn1c2cc(OCc3cn(-c4ccc(Br)cc4)nn3)ccc2c2ccnc(C)c21 | -61.3% (active)
CS(=O)(=O)c1ccc(/C(=N/NC(N)=S)c2ccc(F)cc2)cc1 | 99.1% (inactive)
COc1ccc(Nc2nccc(Nc3ccc4[nH]ncc4c3)n2)cc1 | 59.6% (inactive)
CCC1=C(c2ccc(OC)cc2)C(C)(C)Oc2c1ccc(O)c2CN1CCCC1 | -25.4% (active)
CCC(=O)Oc1ccc(OC)cc1 | 82.6% (inactive)
CC(C)OCCCNCC(=O)Nc1ccc(S(=O)(=O)c2ccc(NC(=O)CNCCCOC(C)C)cc2)cc1 | 82.1% (inactive)
Cc1ccc2nc(Cl)c(-c3nc4ccccc4o3)cc2c1 | 94.4% (inactive)
CCN(C(=O)Nc1cccc2ccccc12)c1ccccc1 | 102% (inactive)
NC(=NCCCOc1ccc(F)cc1)Nc1ccc(Cl)cc1 | 72% (inactive)
CCN(CC)c1ccc2cc(C(Nc3ccc(Br)c(C(F)(F)F)c3)c3nnnn3C(C)(C)C)c(=O)oc2c1 (stereo not given) | 93% (inactive)

SMILES | growth
CCCCCCCCCCCCNC(=S)N/N=C/c1ccc(Cl)c(Cl)c1 | 116% (inactive)
Cc1ccc2nc(NC(=O)CSc3nc(-c4ccccc4)c(C#N)c(=O)n3Cc3ccccc3)sc2c1 | 100% (inactive)
O=C(COc1ccc(/C=C2\Oc3ccccc3C2=O)cc1)Nc1nccs1 | -36.2% (active)
COc1ccc2c(c1)C(=O)/C(=C/c1ccc(O)cc1)O2 | 59.4% (inactive)
O=C(O)/C(=C/c1ccc(O)cc1)c1ccccc1 | 96% (inactive)
CC(C)C(=O)OCCOc1ccc(C(C)(C)C)cc1 | 107% (inactive)
O=c1oc2c(cc1-c1ccc([N+](=O)[O-])cc1)C(O)Oc1ccccc1-2 (stereo not given) | 71.9% (inactive)
CCCCCCCCN(CCO)CCCCCCCC | 100% (inactive)
O=[N+]([O-])c1ccc(N=Nc2ccc(O)cc2O)cc1 | 32.5% (inactive)
CC1(C)CC(=O)C2=C(C1)N(c1ccc(F)cc1F)C(N)=C(C#N)C2c1cc(Br)ccc1F (stereo not given) | 99.4% (inactive)
Nc1c(C(=O)Nc2cccc3ncccc23)sc2nc3c(cc12)C(=O)CCC3 | 32.8% (inactive)
CNCc1cccc2c1OCCOCCOCCC(C)S(=O)(=O)c1ccc(cc1)-c1cnc(N)c(n1)C(=O)N2 (stereo not given) | -34.8% (active)
COc1ccc(-c2[nH]c3ccc(OC)cc3c2/C=C(\C#N)S(=O)(=O)c2ccccc2)cc1 | 8.54% (active)
COCCn1cc(-c2nc(-c3cc4cccnc4n3C)cs2)c2ccccc21 | 42.2% (inactive)
CO[C@H]1CC(c2ccc[nH]2)=N[C@]12O[C@@H](C)C[C@@H]1CCCCCCCc3ccc([nH]3)[C@H]12 | 17.5% (inactive)
O=C(NCCN1CCCC1)n1cc(-c2ccncc2)c(-c2cc(O)cc(Cl)c2)n1 | 95% (inactive)
Cc1c(C)c2c(c(C)c1NC(=O)/C=C\C(=O)O)CCC(C)(CCCC(C)CCCC(C)CCCC(C)C)O2 (stereo not given) | 37.3% (inactive)
CC1(C)OC2[C@@H](CNC(=O)NC(=O)NC(=O)CI)O[C@@H](n3cnc4c(NC(=O)Nc5ccccc5)ncnc43)[C@H]2O1 (stereo not given in full) | 77.2% (inactive)
COc1cc2c(cc1-c1c(C)noc1C)ncc1nc(C3CCC(F)(F)CC3)n(C3CCC(OC(F)F)CC3)c12 (stereo not given) | 7.4% (active)
C=C1C(=O)OC2CC1C(OC(C)=O)C/C(C)=C/CC/C(C)=C\CCC2(C)O (stereo not given) | -51.9% (active)
